# This is a sample that favours compounds with a hit; in the whole collection about 1.5% have one here.
# BLM helicase inh – blocks DNA unwinding by human BLM helicase; P54132; recombinant BLM DNA unwinding, fluorescence dequenching; Potency, µM (highest dose often 56.1 µM), without a hit: top-dose activity change, negative = inhibition, most hits filed as inhibitors; 0.2% of 350,000 active;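 note: potency is the fitted concentration of half-maximal effect; plate controls were vehicle for no effect and no enzyme for full effect; nearly all actives have a fitted effect of over 35% in size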
# FEN1 inh – human FEN1 inhibition | P39748 | Recombinant FEN1 flap cleavage, fluorescence, 15 min | Potency, µM (doses to about 114 µM), inactives show at the top dose activity change, negative = inhibition, usual class: inhibitors | 0.35% of 390,000 active | AID 588795; note: potency is the fitted concentration of half-maximal effect; nearly all actives have a fitted effect of over 65% in size
#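 Reaction started by adding substrate (50 nM final) to 10 nM enzyme after 15 min room-temperature compound preincubation. Reads at 0 and 15 min, with data normalized and fitted to a four-parameter Hill equation.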
# PI5P4K alpha inh – PI5P4K alpha (human) kinase inhibition | P48426 | PI5P4Kalpha enzyme, ADP-Glo luminescence, 60 min; active compounds read low | max response, % | 1.2% of 330,000 active | AID 652105; active = max response of -50% or lower; inconclusive = between -30% and -50%; inactive = -30% or higher; note: value at the top dose of about 77 µM
#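 Compounds were pin-transferred onto PI5P4Kalpha and substrate in HEPES pH 7.4 buffer with EGTA, CHAPS and 5% DMSO. ATP (5 microM final) started the reaction, which ran 60 minutes at room temperature before ADP-Glo detection.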
# APEX1 inh – APE1 (human) endonuclease inhibition. P27695. 0.35% of 350,000 active. Potency, µM (titrated, usually from 65.8 µM), without a hit: at the top dose activity change, negative = inhibition, hits mostly inhibitors. recombinant APE1, TAMRA/BHQ-2 abasic DNA cleavage fluorescence;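 note: potency is the fitted concentration of half-maximal effect; plate controls were vehicle for no effect and reference inhibitor for full effect; nearly all actives have a fitted effect of over 55% in size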
#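 Step 1: APE1 (0.75 nM) with compound, 15 min RT. Step 2: add 50 nM fluorophore/quencher THF duplex. Step 3: three fluorescence reads 60 s apart (525/598 nm); read 3 minus read 1 = reaction progress.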
# GCN5L2 inh – GCN5L2 (KAT2A) acetyltransferase inhibition. Potency, µM (series often up to 58.9 µM), for inactives: at the highest dose activity change, negative = inhibition, actives largely listed as inhibitors. Q92830. 0.21% of 390,000 active. GCN5L2 HAT assay, ThioGlo1 CoA-SH fluorescence; note: potency is the fitted concentration of half-maximal effect
# Target sequence (Q92830 whole entry, looked up): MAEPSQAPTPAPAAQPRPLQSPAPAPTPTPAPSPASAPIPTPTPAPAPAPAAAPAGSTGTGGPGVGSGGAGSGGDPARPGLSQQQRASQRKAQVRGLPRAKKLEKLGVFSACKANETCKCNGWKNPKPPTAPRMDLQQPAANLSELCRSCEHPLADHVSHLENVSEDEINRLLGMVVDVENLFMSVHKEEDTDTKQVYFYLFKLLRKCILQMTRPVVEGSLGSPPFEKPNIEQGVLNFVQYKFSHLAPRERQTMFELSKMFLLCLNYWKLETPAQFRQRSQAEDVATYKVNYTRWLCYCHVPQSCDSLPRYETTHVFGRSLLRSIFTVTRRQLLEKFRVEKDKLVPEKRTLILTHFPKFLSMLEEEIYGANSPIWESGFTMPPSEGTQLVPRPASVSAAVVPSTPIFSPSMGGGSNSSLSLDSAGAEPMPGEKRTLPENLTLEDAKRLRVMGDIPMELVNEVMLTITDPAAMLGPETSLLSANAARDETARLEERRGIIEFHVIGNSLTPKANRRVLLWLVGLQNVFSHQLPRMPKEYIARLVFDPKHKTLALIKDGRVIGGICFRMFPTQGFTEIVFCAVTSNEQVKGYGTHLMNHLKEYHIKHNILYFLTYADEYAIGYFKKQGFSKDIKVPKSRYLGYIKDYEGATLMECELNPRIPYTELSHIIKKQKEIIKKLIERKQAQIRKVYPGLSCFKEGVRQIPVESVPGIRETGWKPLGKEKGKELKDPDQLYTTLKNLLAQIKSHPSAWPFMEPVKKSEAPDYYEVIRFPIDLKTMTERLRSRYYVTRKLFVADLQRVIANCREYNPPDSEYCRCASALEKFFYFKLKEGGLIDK
#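 Free CoA generated was detected with ThioGlo1 (50uM) fluorescence at Ex340nm/Em540nm, read immediately and after 20 min at room temperature. Enzyme, 20 nM in HEPES pH 7.5 buffer, saw compounds 15 min before adding 75uM H3(1-25) peptide and 70uM acetyl-CoA.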
# RECQ1 inh – RECQ1 (human) helicase inhibition; 0.54% of 240,000 active; AID 2549; P46063; Potency, µM (doses to about 57.3 µM), for the others: at the highest dose activity, negative = inhibition, most hits filed as inhibitors; RECQ1 DNA unwinding, red fluorescence kinetic read;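 note: potency is the fitted concentration of half-maximal effect; plate controls were vehicle for no effect and no enzyme for full effect; nearly all actives have a fitted effect of over 30% in size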
#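 50 nM RECQ1T1 preincubated 15 min with compound in Tris pH 8.0 buffer with MgCl2, DTT, Tween-20 and 2.5 ug/ml poly(dI-dC); started with 200 nM TAMRA/BHQ-2 forked duplex and 2 mM ATP. Unwinding read as fluorescence (525/598 nm), two reads 2 h apart.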
# * = called active by the depositor; i = inactive; ? = inconclusive; / = no result shown; ! = not confirmed by another sample; [ ] = remark or other dose. Unless noted, calls come from the whole dose curve; as a rule, active = well fitted curve in the direction sought with a large enough effect; inconclusive = small, poorly fitted or top-dose-only effect, or another doubt; inactive = no such curve, though single readings can be large; an effect the other way counts as inactive or inconclusive. Unless noted, % is set by controls: 0 for no effect and ±100 for the full control effect.
SMILES,BLM helicase inh,FEN1 inh,PI5P4K alpha inh,APEX1 inh,GCN5L2 inh,RECQ1 inh
CCCCCCOc1ccc(CC(=O)O)cc1,/,7%,/,/,/,/
COc1ccccc1NC(=O)CSc1nc2ncccc2[nH]1,-1%,8%,/,-2%,-1%,-4%
CCCCNC(=O)NS(=O)(=O)c1ccc(C(=O)O)cc1,2%,/,/,-1%,-8%,3%
CCN(C)c1ccc(/C=C/c2ccnc3ccccc23)cc1,/,-5%,/,/,/,/
O=Cc1ccc(C(=O)OCC(=O)NC(=O)Nc2ccccc2F)cc1,/,5%,-57*,-18%,-5%,/
CC(=O)NC1=C(C#N)CCC1,/,4%,/,/,/,/
C/C(N)=C(/C#N)C(=O)CSc1nnc(Nc2cccc(C)c2)s1,-15%,?,-50*,?,-10%,-10%
O=C1NC(=Nc2ccc(O)cc2)S/C1=C/c1ccco1,-8%,-1%,?,?,-4%,-5%
Cc1cc(Cl)ccc1N=c1ssnc1Cl,0%,1%,-53*,13%,28µM*,i
Fc1ccc(-c2csc(=S)[nH]2)cc1,-4%,-15%,-51*,8%,5%,i
CN(C)c1ccc(N=Cc2ccncc2)cc1,/,-3%,/,/,/,/
Cc1nc2cnc(N3CCNCC3)nc2n(CCC#N)c1=O,-3%,/,/,0%,28µM*,-6%
COc1ccc(OC)c(-c2csc(NC(=O)COC(=O)c3ccc(NC(=O)CC#N)cc3)n2)c1,/,79µM*,-61*,15µM*,?,/
CCN1C(=O)/C(=C\C=C\c2ccccc2[N+](=O)[O-])SC1=S,-8%,6%,-3,-5%,-13%,i
CC(=C1SC(=S)NC1=O)c1ccccc1,/,3%,-54*,/,/,/
CNS(=O)(=O)c1cccc(C(=O)OCC(=O)c2ccc(S(=O)(=O)N3CCCCC3)cc2)c1,/,-20%,-56*,-17%,-8%,/
COC(=O)CCCC1=CC2=CC(=O)C(C)(OC(=O)C3CCCC3)C(=O)C2=CO1 (stereo not drawn),-1%,?,?,2%,-1%,?
CN(N=O)c1ccc(/C=C/c2ccccc2)cc1,/,2%,/,/,/,/
NNc1nc2c(-c3ccc(F)cc3)nnn2c2ccccc12,-12%,28µM*,-29,3%,-11%,-5%
O=C(Nc1ccc(-c2n[nH]c(=S)o2)cc1)c1ccccc1Br,-1%,-4%,-57*,17%,-8%,/
O=C1NC(=S)S/C1=C\c1cc2ccccc2nc1N1CCCCC1,-4%,-12%,-21,-3%,-4%,-11%
CC(C)C[C@H](NC(=O)c1nc[nH]c1C(=O)N[C@@H](CCCCNC(=O)OC(C)(C)C)C(=O)OC(C)(C)C)C(=O)OCc1ccccc1,-13%,0%,0,4%,-16%,/
CC(C)(C)n1ncc2c(=O)n(Cc3ccc(SC(F)(F)F)cc3)cnc21,/,0%,/,-7%,/,/
CCOC(=O)CN1C(=O)N[C@H](c2ccc(Br)cc2)C(C(C)=O)=C1C,-6%,1%,-15,32µM*,-3%,-5%
Cc1ccc(OCC(=O)N(C)CC(=O)NCc2ccco2)c(Br)c1,/,5%,?,?,-18%,/
SMILES,BLM helicase inh,FEN1 inh,PI5P4K alpha inh,APEX1 inh,GCN5L2 inh,RECQ1 inh
CN(C)c1ncc(C2=C(Cl)C(=O)C(N3CCCC3)=C(Cl)C2=O)s1,/,50µM*,/,/,/,/
CC[n+]1c(/C=C/C=C2/N(C)c3ccccc3C2(C)C)sc2ccccc21,/,/,/,/,28µM*,/
Cc1ccc(S(=O)(=O)Nc2ccccc2NS(=O)(=O)c2ccc(C)cc2)cc1,/,/,0,/,/,/
Cc1ccc(S(=O)(=O)Nn2c(C)ccc2C)cc1,-29%,-8%,-58*,16%,-18%,-27%
O=c1c2ccccc2n2c(-c3ccc(Cl)cc3)nnc2n1CCc1ccccc1,-1%,1%,/,/,1%,/
C=CCNC(=O)c1cc(-c2cccs2)on1,/,/,/,9%,/,/
COc1ccc(-c2c(N)nnc3c2[nH]c2ccccc23)cc1OC,-5%,-17%,3,-8%,-17%,-2%
Cc1c(N2C(=O)CS/C2=N\N=C\c2ccc(Cl)cc2)c(=O)n(-c2ccccc2)n1C,1%,5%,/,2%,1%,i
COC1=CC(=O)C=C(OC)C1=O,-9%,?,-51*,-1%,-3%,i
CC(=O)c1ccc(N2Cc3ccccc3/C2=N\C(=O)Nc2ccccc2)cc1,2%,-5%,-4,-2%,1%,0%
CCN(CC)C(=S)SCC(=O)Nc1ccc(F)cc1,-2%,14%,0,-5%,3.5µM*,-1%
O=C(CC(C(=O)O)n1ccnc1)c1ccc(Cl)cc1 (stereo not drawn),/,8%,/,/,/,/
COC/C=C/C1=CC2=CC(=O)C(C)(OC(=O)c3cnc4ccccc4n3)C(=O)C2=CN1c1ccccc1 (stereo not drawn),-6%[12.4 µM],-12%,-69*,0%[12.4 µM],-13%,-27%
COC(=O)/C=C/c1cc(O)ccc1O,/,/,/,-5%,-9%,i
CCOC(=O)C1=C(C)OC2(O)c3ccccc3C(=O)C12O (stereo not drawn),?,7%,0,?,-4%,4%
NC(=S)n1[nH]c(-c2ccc([N+](=O)[O-])cc2)c(N=Nc2cccc(Cl)c2)c1=O,-10%,50µM*,-79*,-7%,-6%,i
CC1(C)OC(C)(C)/C(=C/Nc2ccc(O)cc2)C1=O,?,-1%,-70*,13%,-16%,i
O=c1n(CCCN2CCN(c3cccc(Cl)c3)CC2)nc2ccccn12,2%,-1%,0,-4%,11µM*!,-7%
C[C@@H]1CC2(OC[C@]3(C)O[C@H]23)O[C@H]2C[C@@]3(C)[C@@H]4CC[C@H]5C(C)(C)C(O[C@@H]6OC[C@@H](O)[C@H](O)[C@H]6O)CC[C@@]56C[C@@]46CC[C@]3(C)[C@@H]12 (stereo partly drawn),/,/,/,-4%,/,1%
C#CCn1c(/C=C/c2ccc(Cl)cc2)nc2ccccc21,-9%,-25%,/,/,-11%,/
CC1N(C)c2cc(NC(=O)c3ccco3)ccc2C1(C)C (stereo not drawn),?,?,/,?,-4%,25µM*
O=C1NC(=S)N/C1=C/c1cccn1-c1ccc([N+](=O)[O-])cc1,-18%,-19%,-55*,?,-19%,28µM*
COc1cc([N+](=O)[O-])cc(/C=N/NC(=O)c2cc(-c3ccccc3)nc3ccccc23)c1O,-5%,-1%,-57*,-9%,-21%,1%
O=C(Nc1ccc(O)c(-c2nc3ccccc3o2)c1)C1(c2ccc([N+](=O)[O-])cc2)CCCC1,-3%,2%,7,-8%,-5%,-10%
COc1cc(/C=C2/C(=O)CNC2=O)ccc1O,-5%,-2%,-56*,6%,-22%,-5%

# Source: PubChem BioAssay (National Center for Advancing Translational Sciences (NCATS))
